Measured values: PubChem BioAssay AID538 (PCMD, 2006)
In all, about 62,000 compounds went through this assay and about 100 (0.16%) were called active.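 How the source made its calls: active means inhibition above 20% in each of the two 10-compound mixture wells holding the compound; inactive means the rest.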 The sample as a whole holds a higher share of actives than the screen did.

target: Complement C1s subcomponent (Homo sapiens) (UniProt P09871); test: complement C1s protease inhibitors, primary screen, biochemical, 10-compound mixtures (AID 538); details: purified C1s, fluorogenic AMC substrate, pooled mixtures; screened at 5 µM (by protocol);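 further: 0% = enzyme wells lacking compound mixture and 100% = no-enzyme blank wells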
Sequence (P09871 16-437 limits assumed): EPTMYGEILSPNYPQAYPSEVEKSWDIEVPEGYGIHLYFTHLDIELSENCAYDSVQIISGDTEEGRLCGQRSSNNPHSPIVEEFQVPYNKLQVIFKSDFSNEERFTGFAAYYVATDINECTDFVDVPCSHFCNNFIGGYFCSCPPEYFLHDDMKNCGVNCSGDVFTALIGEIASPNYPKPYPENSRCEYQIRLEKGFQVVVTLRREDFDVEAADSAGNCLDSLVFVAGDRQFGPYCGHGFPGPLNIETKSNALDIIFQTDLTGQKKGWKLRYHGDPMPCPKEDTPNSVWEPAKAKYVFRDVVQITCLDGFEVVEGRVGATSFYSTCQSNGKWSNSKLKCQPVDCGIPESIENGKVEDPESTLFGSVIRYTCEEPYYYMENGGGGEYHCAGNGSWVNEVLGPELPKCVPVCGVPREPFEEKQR
Sequence (P09871 438-688 limits assumed): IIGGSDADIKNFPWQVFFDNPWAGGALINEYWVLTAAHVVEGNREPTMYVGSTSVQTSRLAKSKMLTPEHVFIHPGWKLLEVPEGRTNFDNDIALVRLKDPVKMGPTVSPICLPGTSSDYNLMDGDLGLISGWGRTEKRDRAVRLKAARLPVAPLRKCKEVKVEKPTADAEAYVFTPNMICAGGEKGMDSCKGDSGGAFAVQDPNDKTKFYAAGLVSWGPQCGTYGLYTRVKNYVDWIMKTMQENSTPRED

Mean inhibition % of two 10-compound mixtures (hits give high values), inactive:
COc1cccc(-n2c(SCC(=O)NC3CCCCC3)nc3n[nH]c(C)c3c2=N)c1 -13.5%, O=C(CCc1ccccc1)Nc1ccc(NC(=O)C2CC2)nc1 3.19%, CCCCCC(=O)Nc1ccc2oc(-c3ccncc3)nc2c1 -5.25%, CC(=O)Oc1cccc(N2C(=O)CC(Nc3ccc(N4CCOCC4)cc3)C2=O)c1 (configuration not stated) 6.64%, Cc1ccc2c(c1)NCC(C(=O)NC1CCC(C)CC1)O2 (configuration not stated) -7.38%, C#CC(C)(C)NC(=O)CSc1nc2c(c(=O)n(C)c(=O)n2C)n1CCCC 1.95%, Cc1ccc(C(=O)N(CN2CCCC2=O)c2ccc(F)cc2)cc1 5.52%, Clc1ccc(Cn2ncc3c(NCc4cccnc4)ncnc32)cc1 3.33%, CC(C)COC(=O)c1ccc(NC(=O)C2C3C=CC(C3)C2C(=O)O)cc1 (configuration not stated) -22.9%, CCOC(=O)COc1ccc(Cl)cc1C1NC(=O)NC(C)=C1C(C)=O (configuration not stated) -13%, CCC(=O)Nc1cccc(NC(=O)CSc2nnnn2C2CCCC2)c1 2.81%, O=C(CCS(=O)(=O)c1cccc2nonc12)NCCc1ccccc1Cl -46.5%, O=C(O)COc1nsnc1N1CCOCC1 -1.36%, COC(=O)c1ccccc1NC(=O)CSc1ccccn1 -21.1%, CCCCN(C)C(=O)c1ccc2c(c1)N(CC)C(=O)c1ccccc1S2(=O)=O 5.62%, O=C(CS(=O)(=O)c1cn(Cc2cccc(F)c2)c2ccccc12)N1CCCCC1 -0.735%, COc1cccc(C2/C(=C(/O)c3ccc(F)cc3)C(=O)C(=O)N2CCN(C)C)c1 (configuration not stated) 2.55%, Cc1ccc(S(=O)(=O)NCC(=O)OCC(=O)N2CCc3ccccc32)cc1 5.33%, Cc1cc(C)cc(NC(=O)N2CCC(NC(=O)c3ccc(F)cc3)CC2)c1 3.5%, O=C(C1=C(O)C(=O)N(Cc2ccccc2)C1c1cccnc1)c1ccco1 (configuration not stated) 3.85%, CCOc1ccc(Cn2nnc(C(=O)NCc3ccccc3)c2N)cc1 -16.1%, CCOC(=O)c1nnn(-c2nc(OC)nc(N(C)C)n2)c1-c1ccccc1 -30.1%
